High-throughput results from PubChem BioAssay.
hgDAF12 agonist: activates the H. glycines DAF-12 receptor ligand-binding domain; actives 1.8% (n = 370,000); activation, % at 6.8 µM; HEK293 GAL4-hgDAF12 UAS-luciferase reporter, agonist luminescence; normalized to butyrate control;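 active means activation above a cutoff set at the mean of all screened compounds plus 3 SD, cut at about 10% in these data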
ssDAF-12 act: activates DAF-12 receptor from parasite S. stercoralis. actives 1% (n = 370,000). AID 652126. activation, % at 6.8 µM. HEK293 ssDAF-12/GRIP1 lit1-tk-luc reporter, luminescence; % of 3 µM dafachronic acid response;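 active means activation above the mean over all tested compounds plus 3 SD, cut at about 0.9% in these data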
DAX1 inh-1: blocks DAX1 repression of SF-1 activated StAR promoter. HEK293T StAR-luciferase reporter, SF-1/DAX-1 repression relief. inhibition, % at 6.8 µM. actives 1.1% (n = 370,000). AID 652010;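 active means inhibition above the mean over all tested compounds plus 3 SD, cut at about 3.6% in these data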;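 further: higher inhibition means more luminescence from relief of DAX-1 repression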
hcDAF12 agonist: activates DAF-12 receptor from parasite H. contortus; activation, % at 6.8 µM; HEK293 hcDAF-12 lit1-tk-luc reporter, luminescence; 0% DMSO, 100% Δ7-dafachronic acid; actives 1.4% (n = 370,000);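 active means activation above the mean of all tested compounds plus 3 SD, cut at about 5.5% in these data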
DAX1 inh-2: inhibits human nuclear receptor DAX1; P51843; inhibition, % at 6.75 µM; actives 0.99% (n = 340,000); HEK293 Gal4-DAX1 luciferase reporter, luminescence;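 active means inhibition above the mean over all tested compounds plus 3 SD, cut at about 4.2% in these data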;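 further: inhibition shows as a rise in luminescence from relieved DAX1 repression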
Target sequence (P51843 207-470 limits assumed): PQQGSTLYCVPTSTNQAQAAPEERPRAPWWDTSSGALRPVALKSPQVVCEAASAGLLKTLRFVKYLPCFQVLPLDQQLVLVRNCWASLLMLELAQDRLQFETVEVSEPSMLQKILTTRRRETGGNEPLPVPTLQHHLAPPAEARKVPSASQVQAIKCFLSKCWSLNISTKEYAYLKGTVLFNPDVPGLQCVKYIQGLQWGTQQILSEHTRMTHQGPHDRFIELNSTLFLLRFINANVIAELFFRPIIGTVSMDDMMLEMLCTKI
DAX1 inh confirm: confirmation of human DAX1 (NR0B1) inhibitors. shares compounds with DAX1 inh-1. AID 652134. HEK293T StAR-promoter luciferase reporter, SF-1/DAX-1 repression. inhibition, % at 6.8 µM. actives 87% (n = 2,400);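 active means inhibition above the average of every tested compound plus 3 SD, cut at about 3.8% in these data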;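 further: active compounds raise luminescence by relieving repression of the StAR reporter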
SF1 mutant ctr: counter-screen for DAX1 inhibitors: nonselective inhibitors with SF-1 AF2 mutant; shares compounds with DAX1 inh-1; HEK293 StAR-luciferase, luminescence; inhibition, % at 6.8 µM; actives 78% (n = 2,400); AID 652136;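 active means inhibition above the mean of all tested compounds plus 3 SD, cut at about 3% in these data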
LXRb hcDAF ctr: LXR-beta agonism as hcDAF-12 counter-screen | shares compounds with hcDAF12 agonist | HEK293 Gal4-LXR tk-luc reporter, luminescence, 24 h; normalized: DMSO 0%, positive control 100% | activation, % at 6.8 µM | 3,400 tested, under 10 active;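 active means mean percent activation of the reporter above a cutoff set as the average over tested compounds plus their standard deviation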
Target sequence (P55055 whole entry, looked up, the tested form may be a part): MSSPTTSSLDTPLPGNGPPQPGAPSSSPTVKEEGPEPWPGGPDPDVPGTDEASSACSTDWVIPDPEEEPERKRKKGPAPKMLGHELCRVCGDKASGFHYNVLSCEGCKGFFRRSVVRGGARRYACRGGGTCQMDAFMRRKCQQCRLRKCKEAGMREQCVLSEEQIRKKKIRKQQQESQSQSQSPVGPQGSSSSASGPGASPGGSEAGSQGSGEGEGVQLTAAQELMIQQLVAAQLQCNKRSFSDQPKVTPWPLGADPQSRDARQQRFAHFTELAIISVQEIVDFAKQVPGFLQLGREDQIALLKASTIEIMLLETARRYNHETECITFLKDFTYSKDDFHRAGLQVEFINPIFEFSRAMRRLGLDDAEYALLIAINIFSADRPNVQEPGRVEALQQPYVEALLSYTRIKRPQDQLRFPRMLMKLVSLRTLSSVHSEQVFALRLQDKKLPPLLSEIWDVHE
hcDAF12 ag: confirmation of H. contortus DAF-12 agonists | AID 743032 | actives 61% (n = 3,400) | shares compounds with hcDAF12 agonist | activation, % at 6.8 µM | HEK293 hcDAF-12 lit1-tk-luc reporter, luminescence; % of Δ7-dafachronic acid response;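 active means mean activation across triplicate tests above the threshold derived from the earlier primary screen, cut at about 5.5% in these data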
hgDAF12 ag: confirmation of H. glycines DAF-12 agonists; activation, % at 6.8 µM; AID 743050; HEK293 GAL4-hgDAF12 luciferase reporter, agonist mode; percent of butyrate response; actives 80% (n = 3,300); shares compounds with hgDAF12 agonist;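 active means mean activation over triplicate wells above the hit cutoff derived from the earlier primary screen, cut at about 11% in these data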
LXR ag 2: LXR-beta agonism as DAF-12 counter-screen. shares compounds with hgDAF12 agonist. HEK293 Gal4-LXR luciferase reporter, 24 h. activation, % at 6.8 µM. 3,300 tested, under 10 active. AID 743051;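 active means mean activation of the triplicate above a set limit carried over from the primary screen, none filed active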
Hits are given with their value; ! = not active in a repeat. Sampled rows, rich in hits. Any-hit rate of the full collection: about 4.1%.

`Cc1c(Cl)ccc2sc(NC(=O)c3ccco3)nc12` gave hgDAF12 agonist 21.4, ssDAF-12 act 1.2, DAX1 inh-1 6.0, hcDAF12 agonist 10.4, DAX1 inh-2 inactive, DAX1 inh confirm 12.1, SF1 mutant ctr 8.7, LXRb hcDAF ctr inactive, hcDAF12 ag 9.9, hgDAF12 ag 21.5 and LXR ag 2 inactive.
Screening O=C(Nc1ccccc1)c1ccc(-c2ccc(F)cc2)s1 returned hgDAF12 agonist 13.3, ssDAF-12 act 1.0, DAX1 inh-1 7.1, hcDAF12 agonist inactive, DAX1 inh-2 inactive, DAX1 inh confirm 11.3, SF1 mutant ctr 7.0, hgDAF12 ag 17.6 and LXR ag 2 inactive.
`Cc1cccc(NC(=O)CSc2nnc(SCc3ccc(Cl)cc3)s2)c1` gave hgDAF12 agonist inactive, ssDAF-12 act inactive, DAX1 inh-1 inactive and hcDAF12 agonist inactive.
`CCS(=O)(=O)Nc1cc(-c2nc3cccnc3s2)ccc1C` gave hgDAF12 agonist 21.5, ssDAF-12 act inactive, DAX1 inh-1 6.4, hcDAF12 agonist 8.3, DAX1 inh-2 inactive, DAX1 inh confirm 8.9, SF1 mutant ctr 7.7, LXRb hcDAF ctr inactive, hcDAF12 ag 5.6, hgDAF12 ag 15.7 and LXR ag 2 inactive.
For COc1ccc(N2CCN(C3CCCN(S(=O)(=O)c4ccccc4)C3)CC2)cc1 (stereo unspecified) the results were hgDAF12 agonist inactive, ssDAF-12 act inactive, DAX1 inh-1 inactive, hcDAF12 agonist inactive and DAX1 inh-2 inactive.
For COc1ccccc1NC(=S)N/N=C/c1ccc(O)cc1 the results were hgDAF12 agonist 19, ssDAF-12 act inactive, DAX1 inh-1 5.5, hcDAF12 agonist 6.1, DAX1 inh-2 inactive, DAX1 inh confirm 16, SF1 mutant ctr 8.4, hgDAF12 ag 20 and LXR ag 2 inactive.
`Cc1cc(NC(=O)CSc2nnnn2C2CCCC2)no1` gave hgDAF12 agonist inactive, ssDAF-12 act inactive, DAX1 inh-1 inactive, hcDAF12 agonist inactive and DAX1 inh-2 inactive.
For COc1ccc2c(c1OC)C(=O)OC2Nc1nc(-c2ccc(-c3ccccc3)cc2)cs1 (stereo unspecified) the results were hgDAF12 agonist 21, ssDAF-12 act 0.9, DAX1 inh-1 5.1, hcDAF12 agonist 9.1, DAX1 inh-2 inactive, DAX1 inh confirm 10, SF1 mutant ctr 6.5, LXRb hcDAF ctr inactive, hcDAF12 ag inactive, hgDAF12 ag 14 and LXR ag 2 inactive.
`Cc1noc(C)c1C(=O)N1CCC1(C)C(=O)NS(=O)(=O)c1cccs1` (stereo unspecified) gave hgDAF12 agonist inactive, ssDAF-12 act inactive, DAX1 inh-1 inactive and hcDAF12 agonist inactive.
For COC(=O)C1CN(Cc2ccc(OC)cc2)CCS(=O)(=O)N1Cc1ccc(C(F)(F)F)cc1 (stereo unspecified) the results were hgDAF12 agonist inactive, ssDAF-12 act inactive, DAX1 inh-1 inactive and hcDAF12 agonist inactive.
Screening C/C(N)=C(/C#N)C(=O)CSc1nnc(-c2ccc(OC(F)F)cc2)o1 returned hgDAF12 agonist 20, ssDAF-12 act inactive, DAX1 inh-1 4.8, hcDAF12 agonist 6.8!, DAX1 inh-2 6.3!, DAX1 inh confirm 11, SF1 mutant ctr 8.2, LXRb hcDAF ctr inactive, hcDAF12 ag 7.3, hgDAF12 ag 14 and LXR ag 2 inactive.
Screening O=C(CSc1nnc(-c2ccccn2)n1-c1ccccc1)Nc1ccc(OCc2ccccc2)cc1 returned hgDAF12 agonist inactive, ssDAF-12 act inactive, DAX1 inh-1 inactive and hcDAF12 agonist inactive.
For COc1cccc(-c2cc(C(=O)N3CCCCCC3)no2)c1 the results were hgDAF12 agonist 18.2, ssDAF-12 act inactive, DAX1 inh-1 9.6, hcDAF12 agonist 8.1, DAX1 inh-2 inactive, DAX1 inh confirm 17.5, SF1 mutant ctr 7.3, LXRb hcDAF ctr inactive, hcDAF12 ag 6.7, hgDAF12 ag 17.9 and LXR ag 2 inactive.
Screening Cc1cc(O)ccc1Nc1nc(-c2cccs2)cs1 returned hgDAF12 agonist 17, ssDAF-12 act 1.0, DAX1 inh-1 5.5, hcDAF12 agonist inactive, DAX1 inh-2 inactive, DAX1 inh confirm 9.3, SF1 mutant ctr 4.7, hgDAF12 ag 21 and LXR ag 2 inactive.
O=C(O)c1cccc(N/N=C/c2ccc(-c3ccccc3)cc2)c1 was read as hgDAF12 agonist 16, ssDAF-12 act inactive, DAX1 inh-1 4.7, hcDAF12 agonist inactive, DAX1 inh-2 inactive, DAX1 inh confirm 22, SF1 mutant ctr 10, hgDAF12 ag 27 and LXR ag 2 inactive.
Cc1cc(C(=O)CSc2nnc(CCC(N)=O)n2C)c(C)n1C1CC1 was read as hgDAF12 agonist inactive, ssDAF-12 act inactive, DAX1 inh-1 inactive, hcDAF12 agonist inactive and DAX1 inh-2 inactive.
O=C(COC(=O)CCC(=O)c1cccs1)Nc1cccc(F)c1 was read as hgDAF12 agonist inactive, ssDAF-12 act inactive, DAX1 inh-1 inactive, hcDAF12 agonist inactive and DAX1 inh-2 inactive.
`N#CCC[C@@H]1CC[C@]2(CCCN(C(=O)C3CCCC3)C2)O1` gave hgDAF12 agonist inactive, ssDAF-12 act inactive, DAX1 inh-1 inactive and hcDAF12 agonist inactive.
`COc1ccc(C(CNC(=O)c2oc3ccc(Br)cc3c2C)N2CCCCC2)cc1` (stereo unspecified) gave hgDAF12 agonist inactive, ssDAF-12 act inactive, DAX1 inh-1 inactive, hcDAF12 agonist inactive and DAX1 inh-2 inactive.
`O=C1NC(c2ccc(Cl)cc2)=COc2ccccc21` gave hgDAF12 agonist inactive, ssDAF-12 act inactive, DAX1 inh-1 inactive, hcDAF12 agonist inactive and DAX1 inh-2 inactive.
For CCOC(=O)N1CCN(C(=O)C[C@H]2C[C@@]3(C(=O)OC)C(=C[C@H](C4CCCC4)O[C@@H]3C)N(Cc3cccc4ccccc34)C2=O)CC1 the results were hgDAF12 agonist inactive, ssDAF-12 act inactive, DAX1 inh-1 inactive and hcDAF12 agonist inactive.
O=[N+]([O-])c1ccc(Nc2ccc(Cl)cc2)nc1 was read as hgDAF12 agonist inactive, ssDAF-12 act inactive, DAX1 inh-1 inactive and hcDAF12 agonist inactive.
